Drawing on PubChem BioAssay, this text covers log fold change Tl+ flux for twelve molecules.

Holding throughout (assay): BK channel mutant inhibitors and activators – cell-based, U2OS BacMam, thallium flux, beta subunits, selectivity assay, profiling panel (AID 1259406);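 further: initial slope of Thallos dye fluorescence rise after thallium is added; log ratio against the mean of 0.3% DMSO vehicle wells on the same plate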
The subject of one assay is F380Y. Particulars: U2OS BacMam BK variants, at 30 µM.
The test system of a further assay is F380Y/beta1. Particulars: U2OS BacMam BK variants, at 30 µM.
Another assay has as its system F380Y/beta2Delta. Particulars: U2OS BacMam BK variants, at 30 µM.
In another assay the test system is F380Y/beta4. Particulars: U2OS BacMam BK variants, at 30 µM.
For assay [1], the target named is Calcium-activated potassium channel subunit alpha-1 (Homo sapiens) + Leucine-rich repeat-containing protein 26 (Homo sapiens) (UniProt Q12791+Q2I0M4). Particulars: U2OS BacMam BK variants, F380Y/Slo1WT/gamma1, at 30 µM.
For another assay, the system named is R275C. Particulars: U2OS BacMam BK variants, at 30 µM.
Another assay has as its system R275C/beta1. Particulars: U2OS BacMam BK variants, at 30 µM.
For another assay, the system named is R275C/beta2Delta. Particulars: U2OS BacMam BK variants, at 30 µM.
A further assay relates to R275C/beta4. Particulars: U2OS BacMam BK variants, at 30 µM.
The next assay has as its system R275C/Slo1WT/beta2. Particulars: U2OS BacMam BK variants, at 30 µM.

Unmarked numbers belong to inactive results. Calls of active or inactive are those of the source.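 How the source made its calls: active means thallium flux through the channel raised or lowered by more than 3 SD from vehicle-only wells, actives on both sides; inactive means the rest.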

Sequence of Calcium-activated potassium channel subunit alpha-1 (Homo sapiens) + Leucine-rich repeat-containing protein 26 (Homo sapiens) (Q2I0M4 whole entry, looked up, one chain of several): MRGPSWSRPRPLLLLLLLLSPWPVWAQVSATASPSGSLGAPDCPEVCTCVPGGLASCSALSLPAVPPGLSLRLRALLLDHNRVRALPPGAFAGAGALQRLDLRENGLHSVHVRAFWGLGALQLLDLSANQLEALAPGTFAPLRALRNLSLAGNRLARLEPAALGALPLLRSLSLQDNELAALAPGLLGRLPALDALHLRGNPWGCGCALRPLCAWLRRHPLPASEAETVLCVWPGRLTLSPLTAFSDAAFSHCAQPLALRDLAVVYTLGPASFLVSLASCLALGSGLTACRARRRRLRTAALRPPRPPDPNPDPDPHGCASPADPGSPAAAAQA

As to `COC(=O)c1sccc1NN=C(C)c1ccc(NC(=O)C(Cl)Cl)cc1`, the log fold change Tl+ flux with F380Y was 0.0593; in the assay with F380Y/beta1 it was -0.0356; with F380Y/beta2Delta it was 0.0103; in the assay on F380Y/beta4 it was -0.0317; in assay [1], 0.0385; in the assay with R275C, -0.0133. The log fold change Tl+ flux in the assay with R275C/beta1 was -0.0386; with R275C/beta2Delta, -0.0375; in the assay on R275C/beta4, -0.0101; with R275C/Slo1WT/beta2, 0.0362.

For the molecule `O=C(O)c1cccc(CSc2cccs2)c1`, the log fold change Tl+ flux in the assay with F380Y was 0.0692; in the assay on F380Y/beta1, 0.0279; with F380Y/beta2Delta, 0.0398; with F380Y/beta4, 0.000664; in [1], 0.0207; with R275C, 0.0115. For the same molecule, the log fold change Tl+ flux with R275C/beta1 was 0.0346; with R275C/beta2Delta, 0.018; with R275C/beta4, 0.0269; with R275C/Slo1WT/beta2, 0.0372.

As for `O=c1[nH]nc(N2CCSCC2)[nH]1`, the log fold change Tl+ flux with F380Y was 0.00841; in the assay with F380Y/beta1, 0.0329; with F380Y/beta2Delta it was -0.0177; with F380Y/beta4 it was 0.0123; in [1], -0.0239; in the assay on R275C, 0.0133. For the same molecule, the log fold change Tl+ flux was 0.000508 in the assay with R275C/beta1, -0.00725 with R275C/beta2Delta, 0.0241 with R275C/beta4 and 0.014 in the assay with R275C/Slo1WT/beta2.

As for `CC(C)(C)c1cc2nc(C(F)(F)F)cc(NN=Cc3ccccc3)n2n1`, the log fold change Tl+ flux is 0.0101 with F380Y; 0.0617 with F380Y/beta1; 0.0191 in the assay with F380Y/beta2Delta; -0.0217 with F380Y/beta4; -0.0501 in assay [1]; -0.0499 in the assay with R275C. The log fold change Tl+ flux is -0.0176 with R275C/beta1, -0.0336 with R275C/beta2Delta, -0.0304 with R275C/beta4 and -0.0137 in the assay on R275C/Slo1WT/beta2.

Regarding `COC(=O)C=C1NCC(O)CNC1=O` (stereo not given), the log fold change Tl+ flux in the assay on F380Y was -0.00633; with F380Y/beta1 it was -0.0361; in the assay with F380Y/beta2Delta it was 0.00999; in the assay on F380Y/beta4 it was -0.025; in [1], -0.0336; in the assay on R275C, 0.0119. In addition, the log fold change Tl+ flux with R275C/beta1 was -0.0456; in the assay with R275C/beta2Delta it was 0.0117; in the assay on R275C/beta4 it was -2.9e-05; in the assay with R275C/Slo1WT/beta2, 0.0313.

Turning to `CC1(C)CC(=O)C=C(NCCCCCCCCNC2=CC(=O)CC(C)(C)C2)C1`, the log fold change Tl+ flux in the assay on F380Y is 0.000907; with F380Y/beta1 it was 0.0262; in the assay on F380Y/beta2Delta it was 0.0043; in the assay with F380Y/beta4, 0.0246; in assay [1], -0.0867; in the assay with R275C, -0.0564. The log fold change Tl+ flux was -0.0828 in the assay with R275C/beta1, -0.0562 in the assay on R275C/beta2Delta, -0.0723 with R275C/beta4 and -0.149 (active) in the assay on R275C/Slo1WT/beta2.

For the molecule `O=C(Nc1csc(Cc2c(Cl)cccc2Cl)n1)NN1CCOCC1`, the log fold change Tl+ flux with F380Y was 0.0786; in the assay on F380Y/beta1, 0.0031; in the assay on F380Y/beta2Delta, 0.0515; in the assay on F380Y/beta4, 0.11 (active); in assay [1] it was -0.0174; in the assay with R275C, -0.0115. For the same molecule, the log fold change Tl+ flux in the assay on R275C/beta1 was 0.0073; in the assay with R275C/beta2Delta, 0.0159; in the assay with R275C/beta4, 0.00549; in the assay with R275C/Slo1WT/beta2, -0.0281.

On to `CC(=O)N(C(C)=O)c1ccc2c3c(cccc13)CC2`, for which the log fold change Tl+ flux is 0.051 with F380Y; -0.00187 in the assay on F380Y/beta1; -0.0119 with F380Y/beta2Delta; -0.0487 in the assay with F380Y/beta4; -0.0226 in [1]; 0.0133 in the assay on R275C. Further, the log fold change Tl+ flux was 0.0421 with R275C/beta1, -0.00855 in the assay with R275C/beta2Delta, 0.0484 with R275C/beta4 and 0.0138 with R275C/Slo1WT/beta2.

Take `Cc1onc(-c2c(Cl)cccc2Cl)c1C1=NCCO1`: the log fold change Tl+ flux in the assay on F380Y is -0.0274; in the assay on F380Y/beta1 it was -0.0222; in the assay with F380Y/beta2Delta, -0.0541; in the assay on F380Y/beta4, -0.0118; in assay [1], -0.0114; in the assay with R275C, -0.0117. The log fold change Tl+ flux with R275C/beta1 was -0.0507; in the assay with R275C/beta2Delta it was -0.0377; in the assay on R275C/beta4 it was 0.0277; in the assay with R275C/Slo1WT/beta2, -0.00731.

`CN1CCN(CC(=O)Nc2ccccc2Oc2ccccc2)CC1`: the log fold change Tl+ flux is 0.0235 in the assay with F380Y; 0.0196 with F380Y/beta1; 0.0764 with F380Y/beta2Delta; 0.0239 with F380Y/beta4; 0.0414 in [1]; -2.9e-05 in the assay on R275C. The log fold change Tl+ flux is 0.00212 in the assay on R275C/beta1, 0.00784 with R275C/beta2Delta, 0.00808 in the assay with R275C/beta4 and 0.0378 in the assay with R275C/Slo1WT/beta2.

`O=C(NNc1c(Cl)cccc1Cl)c1csc(Cc2c(Cl)cccc2Cl)n1`: the log fold change Tl+ flux in the assay with F380Y was 0.031; in the assay on F380Y/beta1, -0.0231; with F380Y/beta2Delta, 0.0346; in the assay on F380Y/beta4, -0.048; in assay [1] it was -0.0234; in the assay on R275C, 0.0148. Besides, the log fold change Tl+ flux was -0.0344 in the assay with R275C/beta1, 0.00139 in the assay on R275C/beta2Delta, -0.00534 in the assay with R275C/beta4 and 0.0322 with R275C/Slo1WT/beta2.

For the molecule `CC(=O)c1cc2cc(Cl)cc(Cl)c2oc1=O`, the log fold change Tl+ flux with F380Y is 0.0337; in the assay on F380Y/beta1, 0.0359; in the assay on F380Y/beta2Delta it was -0.0227; in the assay with F380Y/beta4, -0.0296; in assay [1] it was -0.0196; with R275C, -0.0332. Moreover, the log fold change Tl+ flux in the assay with R275C/beta1 was 0.029; with R275C/beta2Delta, 0.0111; in the assay with R275C/beta4, -0.0163; in the assay on R275C/Slo1WT/beta2 it was -0.0243.
